Where a name gives a salt, the structure may show the parent alone.
system: Saccharomyces cerevisiae BY4741 SeMeCo community; experiment: z-score of subpopulation abundance vs DMSO median, subpopulation auxotrophic for UM; higher = larger share of this subpopulation than in DMSO controls; conditions: 10 µM; 24 h; SM minimal medium; subpopulation (auxotrophy): UM
Method: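 Fluorescent four-plasmid SeMeCo (self-establishing metabolically cooperating S. cerevisiae BY4741 community; plasmids pH-mRuby2, pL-mWasabi, pU-eCFP, pM-TagRFP657) was grown 24 h in minimal SM medium with each Selleck FDA-approved drug at 10 µM in 384-well plates. Cells were fixed and imaged by high-content confocal microscopy. For each auxotrophic subpopulation (and the prototroph), a z-score gives the deviation from the DMSO vehicle-control population median.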

Compound	z-score of subpopulation abundance
O=c1[nH]c2ccccc2n1CCCN1CCC(n2c(=O)[nH]c3cc(Cl)ccc32)CC1 [Domperidone]	0.56
C=CCN1C[C@H](C(=O)N(CCCN(C)C)C(=O)NCC)C[C@@H]2c3cccc4[nH]cc(c34)C[C@H]21 [Cabergoline]	-0.17
O=C(O[C@H]1C[C@H]2CC[C@@H](C1)[N+]21CCCC1)C(O)(c1ccccc1)c1ccccc1 [Trospium chloride]	-0.43
N#Cc1nn(-c2c(Cl)cc(C(F)(F)F)cc2Cl)c(N)c1[S+]([O-])C(F)(F)F (centres undefined) [Fipronil]	-0.68
C=C[C@H]1CN2CC[C@H]1C[C@H]2[C@H](O)c1ccnc2ccccc12 [Cinchonidine]	0.45
CN(C)[C@@H]1C(=O)C(C(N)=O)=C(O)[C@@]2(O)C(=O)C3=C(O)c4c(O)cccc4[C@@](C)(O)[C@H]3[C@H](O)[C@@H]12 [Oxytetracycline (Terramycin)]	-0.17
CCOC(=O)Nc1ccc(NCc2ccc(F)cc2)cc1N [Retigabine 2HCl]	-0.52
CC[C@@]1(O)C(=O)OCc2c1cc1n(c2=O)Cc2cc3ccccc3nc2-1 [Camptothecin]	0.1
CC(NC(C)(C)C)C(=O)c1cccc(Cl)c1 (centres undefined) [Amfebutamone (Bupropion) HCl]	-0.25
C=CC[C@]1(O)CC[C@H]2[C@@H]3CCC4=CC(=O)CCC4=C3C=C[C@@]21C [Altrenogest]	-0.72
CCN(CC)CCOC(=O)C(O)(c1ccccc1)c1ccccc1 [Benactyzine hydrochloride]	0.21
CCN(C)C(=O)Oc1cccc([C@H](C)N(C)C)c1 [Rivastigmine]	0.75
CC(C)(O)C(Cl)(Cl)Cl [Chlorobutanol]	0.14
O=[N+]([O-])C(Br)(CO)CO [Bronopol]	-0.1
C[N+](C)(C)CCCCCCCCCC[N+](C)(C)C [Decamethonium Bromide]	0.35
CC(=O)O[C@H]1C[C@@H]2CC[C@@H]3[C@H](CC[C@@]4(C)[C@H]3C[C@H]([N+]3(C)CCCCC3)[C@@H]4OC(C)=O)[C@@]2(C)C[C@@H]1[N+]1(C)CCCCC1 [Pancuronium dibromide]	-0.06
CN(C)[C@@H]1C(=O)C(C(N)=O)=C(O)[C@@]2(O)C(=O)C3=C(O)c4c(O)ccc(Cl)c4[C@@](C)(O)[C@H]3C[C@@H]12 [Chlortetracycline HCl]	-0.66

Compound	z-score of subpopulation abundance
C[C@@H]1CC[C@H]2[C@@H](C)C(=O)O[C@@H]3O[C@@]4(C)CC[C@@H]1[C@]32OO4 [Artemisinin]	-0.66
Nc1nc(N)nc(NC2CC2)n1 [Cyromazine]	0.57
CCCCCCCCCCCCCCCC[n+]1ccccc1 [Cetylpyridinium Chloride]	3.46
CC1(C)SC2C(N)C(=O)N2C1C(=O)O (centres undefined) [6-Aminopenicillanic acid]	0.97
COc1ccc(C=O)cc1 [p-Anisaldehyde]	-0.71
O=c1cccc2n1C[C@@H]1CNC[C@H]2C1 [Cytisine]	-0.6
CN1[C@@H]2CC[C@H]1C[C@@H](OC(=O)[C@H](CO)c1ccccc1)C2 [Hyoscyamine]	-0.14
NC(=O)CN1CCCC1=O [Piracetam]	0.74
Nc1ccncc1 [4-Aminopyridine]	-0.05
CCC1=C[C@H]2CN3CCc4c([nH]c5ccccc45)[C@](C(=O)OC)(C2)[C@H]13 [Catharanthine]	0.1
COc1ccc(C(CN(C)C)C2(O)CCCCC2)cc1 (centres undefined) [Venlafaxine HCl]	0.66
C#C[C@]1(O)C=C[C@H]2[C@@H]3CCC4=CC(=O)CC[C@@H]4[C@H]3CC[C@@]21CC [Gestodene]	-1.14
Cn1cc(C2=C(c3cn(C4CCN(Cc5ccccn5)CC4)c4ccccc34)C(=O)NC2=O)c2ccccc21	0.73
O=C(O[C@H]1C[N+]2(CCCOc3ccccc3)CCC1CC2)C(O)(c1cccs1)c1cccs1 [Aclidinium Bromide]	0.73
CN1[C@@H]2C[C@@H](OC(=O)[C@H](CO)c3ccccc3)C[C@H]1[C@@H]1O[C@@H]12 [Scopolamine HBr]	-0.95
CNC1CC(N)C(O)C(OC2OC(CO)C(O)C3OC4(OC(C(N)CO)C(O)C(O)C4O)OC23)C1O (centres undefined) [Hygromycin B]	0.06
CN1c2ccccc2C(NCCCCCCC(=O)O)c2ccc(Cl)cc2S1(=O)=O (centres undefined) [Tianeptine sodium]	0.21
